Laboratory results from PMC9911399, “Two distinct binding modes provide the RNA-binding protein RbFox with extraordinary sequence specificity”.
Residue numbers refer to the chain shown, from its start. Whole data set: some 16,000 sequences, median “ka relative to ugcaugu” near 0.096, cut for the highest 2% near 0.35. The list comes from a sample in which the highest values are over-represented; it also holds similar and randomly drawn sequences.

T1: RBFOX1 RRM RbFoxmut (Fox-RRM*) (Homo sapiens, UniProt Q9NWB1 109-208, R118D;E147R;N151S;E152T)
T1 sequence: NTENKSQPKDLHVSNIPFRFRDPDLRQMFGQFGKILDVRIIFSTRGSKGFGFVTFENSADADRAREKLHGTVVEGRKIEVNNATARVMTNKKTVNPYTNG

B1: CUCACAU (DNA:RNA)
RNA: GGGAGACCGGAAUUCAGAUUGUCCCUCACAUUUAAAUCCCGUCGUAGCCACCA
DNA 1: CAATCTGAATTCCGGTCTCCC
DNA 2: TGGTGGCTACGACGGGATT
B2: AUGCAGC (DNA:RNA)
RNA: B1 RNA with C25A, C27G, A28C, C29A, A30G, U31C
DNA 1: CAATCTGAATTCCGGTCTCCC
DNA 2: TGGTGGCTACGACGGGATT
B3: AGUCCCU (DNA:RNA)
RNA: B1 RNA with C25A, U26G, C27U, A28C, A30C
DNA 1: CAATCTGAATTCCGGTCTCCC
DNA 2: TGGTGGCTACGACGGGATT
B4: GAAGUCC (DNA:RNA)
RNA: GGGAGACCGGAAUUCAGAUUGUCCGAAGUCCUUAAAUCCCGUCGUAGCCACCA
DNA 1: CAATCTGAATTCCGGTCTCCC
DNA 2: TGGTGGCTACGACGGGATT
B5: UGCCAGA (DNA:RNA)
RNA: B1 RNA with C25U, U26G, A28C, C29A, A30G, U31A
DNA 1: CAATCTGAATTCCGGTCTCCC
DNA 2: TGGTGGCTACGACGGGATT
B6: GUGGUGG (DNA:RNA)
RNA: B4 RNA with A26U, A27G, C30G, C31G
DNA 1: CAATCTGAATTCCGGTCTCCC
DNA 2: TGGTGGCTACGACGGGATT
B7: UUGUUGG (DNA:RNA)
RNA: B1 RNA with C25U, C27G, A28U, C29U, A30G, U31G
DNA 1: CAATCTGAATTCCGGTCTCCC
DNA 2: TGGTGGCTACGACGGGATT
B8: GUCGUGG (DNA:RNA)
RNA: B4 RNA with A26U, A27C, C30G, C31G
DNA 1: CAATCTGAATTCCGGTCTCCC
DNA 2: TGGTGGCTACGACGGGATT
B9: UUGGUUG (DNA:RNA)
RNA: B4 RNA with G25U, A26U, A27G, C30U, C31G
DNA 1: CAATCTGAATTCCGGTCTCCC
DNA 2: TGGTGGCTACGACGGGATT
B10: GUGGUUG (DNA:RNA)
RNA: B4 RNA with A26U, A27G, C30U, C31G
DNA 1: CAATCTGAATTCCGGTCTCCC
DNA 2: TGGTGGCTACGACGGGATT
B11: UCCUUGG (DNA:RNA)
RNA: B1 RNA with C25U, U26C, A28U, C29U, A30G, U31G
DNA 1: CAATCTGAATTCCGGTCTCCC
DNA 2: TGGTGGCTACGACGGGATT
B12: UCCGUCA (DNA:RNA)
RNA: B4 RNA with G25U, A26C, A27C, C31A
DNA 1: CAATCTGAATTCCGGTCTCCC
DNA 2: TGGTGGCTACGACGGGATT
B13: GUAGCCA (DNA:RNA)
RNA: B4 RNA with A26U, U29C, C31A
DNA 1: CAATCTGAATTCCGGTCTCCC
DNA 2: TGGTGGCTACGACGGGATT
B14: ACACUGG (DNA:RNA)
RNA: B4 RNA with G25A, A26C, G28C, C30G, C31G
DNA 1: CAATCTGAATTCCGGTCTCCC
DNA 2: TGGTGGCTACGACGGGATT
B15: CCCCAGA (DNA:RNA)
RNA: B1 RNA with U26C, A28C, C29A, A30G, U31A
DNA 1: CAATCTGAATTCCGGTCTCCC
DNA 2: TGGTGGCTACGACGGGATT
B16: UAAACAG (DNA:RNA)
RNA: B1 RNA with C25U, U26A, C27A, U31G
DNA 1: CAATCTGAATTCCGGTCTCCC
DNA 2: TGGTGGCTACGACGGGATT
B17: CACGGCC (DNA:RNA)
RNA: B4 RNA with G25C, A27C, U29G
DNA 1: CAATCTGAATTCCGGTCTCCC
DNA 2: TGGTGGCTACGACGGGATT
B18: GCCUUUU (DNA:RNA)
RNA: B1 RNA with C25G, U26C, A28U, C29U, A30U
DNA 1: CAATCTGAATTCCGGTCTCCC
DNA 2: TGGTGGCTACGACGGGATT
B19: GCCUCGU (DNA:RNA)
RNA: B1 RNA with C25G, U26C, A28U, A30G
DNA 1: CAATCTGAATTCCGGTCTCCC
DNA 2: TGGTGGCTACGACGGGATT
B20: GCCUUGU (DNA:RNA)
RNA: B1 RNA with C25G, U26C, A28U, C29U, A30G
DNA 1: CAATCTGAATTCCGGTCTCCC
DNA 2: TGGTGGCTACGACGGGATT
B21: GCCUUGC (DNA:RNA)
RNA: B4 RNA with A26C, A27C, G28U, C30G
DNA 1: CAATCTGAATTCCGGTCTCCC
DNA 2: TGGTGGCTACGACGGGATT
B22: GCCUUCA (DNA:RNA)
RNA: B4 RNA with A26C, A27C, G28U, C31A
DNA 1: CAATCTGAATTCCGGTCTCCC
DNA 2: TGGTGGCTACGACGGGATT
B23: GUCGGCC (DNA:RNA)
RNA: B4 RNA with A26U, A27C, U29G
DNA 1: CAATCTGAATTCCGGTCTCCC
DNA 2: TGGTGGCTACGACGGGATT
B24: GCCUUGA (DNA:RNA)
RNA: B4 RNA with A26C, A27C, G28U, C30G, C31A
DNA 1: CAATCTGAATTCCGGTCTCCC
DNA 2: TGGTGGCTACGACGGGATT
B25: GCCUUAA (DNA:RNA)
RNA: B1 RNA with C25G, U26C, A28U, C29U, U31A
DNA 1: CAATCTGAATTCCGGTCTCCC
DNA 2: TGGTGGCTACGACGGGATT
B26: GCCUGCG (DNA:RNA)
RNA: B4 RNA with A26C, A27C, G28U, U29G, C31G
DNA 1: CAATCTGAATTCCGGTCTCCC
DNA 2: TGGTGGCTACGACGGGATT
B27: GGCGGCC (DNA:RNA)
RNA: B4 RNA with A26G, A27C, U29G
DNA 1: CAATCTGAATTCCGGTCTCCC
DNA 2: TGGTGGCTACGACGGGATT
B28: GCUUGCC (DNA:RNA)
RNA: B4 RNA with A26C, A27U, G28U, U29G
DNA 1: CAATCTGAATTCCGGTCTCCC
DNA 2: TGGTGGCTACGACGGGATT
B29: GGCCUUG (DNA:RNA)
RNA: B4 RNA with A26G, A27C, G28C, C30U, C31G
DNA 1: CAATCTGAATTCCGGTCTCCC
DNA 2: TGGTGGCTACGACGGGATT
B30: AGUUUUA (DNA:RNA)
RNA: B4 RNA with G25A, A26G, A27U, G28U, C30U, C31A
DNA 1: CAATCTGAATTCCGGTCTCCC
DNA 2: TGGTGGCTACGACGGGATT
B31: UCGAAGU (DNA:RNA)
RNA: B1 RNA with C25U, U26C, C27G, C29A, A30G
DNA 1: CAATCTGAATTCCGGTCTCCC
DNA 2: TGGTGGCTACGACGGGATT

target: T1, RBFOX1 RRM RbFoxmut (Fox-RRM*); assay: EMSA; HiTS-Eq, 1 nM pool, 10 min; buffer printed only for the single-RNA assays: 10 mM Tris pH 7.5, 150 mM NaCl, 3.4 mM EDTA, 0.001% NP-40, 30 C; conditions: tags: His6 N-terminal (pET28a); label: 5' 32P
In short: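 Purified wild-type or mutant RbFox RRM at increasing concentrations was equilibrated with 1 nM of 5′-radiolabelled RNA carrying 7 randomized nucleotides for 10 min in 50 µL. Unbound RNA was separated by 8% native PAGE and sequenced. Relative association constants came from read-count changes of each RNA species compared with the control reaction, normalised to the cognate motif.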

Row | Binder | binding signal
1 | B1 | 0.0911 KA relative to UGCAUGU
2 | B2 | 0.106 KA relative to UGCAUGU
3 | B3 | 0.0659 KA relative to UGCAUGU
4 | B4 | 0.0491 KA relative to UGCAUGU
5 | B5 | 0.116 KA relative to UGCAUGU
6 | B6 | 0.15 KA relative to UGCAUGU
7 | B7 | 0.117 KA relative to UGCAUGU
8 | B8 | 0.112 KA relative to UGCAUGU
9 | B9 | 0.65 KA relative to UGCAUGU
10 | B10 | 0.737 KA relative to UGCAUGU
11 | B11 | 0.0776 KA relative to UGCAUGU
12 | B12 | 0.111 KA relative to UGCAUGU
13 | B13 | 0.082 KA relative to UGCAUGU
14 | B14 | 0.123 KA relative to UGCAUGU
15 | B15 | 0.0916 KA relative to UGCAUGU
16 | B16 | 0.0612 KA relative to UGCAUGU

Row | Binder | binding signal
17 | B17 | 0.18 KA relative to UGCAUGU
18 | B18 | 0.0724 KA relative to UGCAUGU
19 | B19 | 0.224 KA relative to UGCAUGU
20 | B20 | 0.714 KA relative to UGCAUGU
21 | B21 | 0.387 KA relative to UGCAUGU
22 | B22 | 0.146 KA relative to UGCAUGU
23 | B23 | 0.214 KA relative to UGCAUGU
24 | B24 | 0.561 KA relative to UGCAUGU
25 | B25 | 0.0981 KA relative to UGCAUGU
26 | B26 | 0.172 KA relative to UGCAUGU
27 | B27 | 0.16 KA relative to UGCAUGU
28 | B28 | 0.239 KA relative to UGCAUGU
29 | B29 | 0.478 KA relative to UGCAUGU
30 | B30 | 0.101 KA relative to UGCAUGU
31 | B31 | 0.107 KA relative to UGCAUGU
